Screening data from PubChem BioAssay.
Sampled rows, rich in hits. Any-hit rate of the full collection: about 6.2%.
VP16 counter: Gal4-VP16 reporter inhibition counter-screen; Drosophila S2 Gal4-VP16 UAS-luciferase, luminescence, 20 h; Potency, µM (titrated, usually from 53.6 µM), hits mostly inhibitors; actives 3.5% (n = 310,000); AID 2546;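 note: Gal4-VP16 expression switched on by copper sulfate through the metallothionein promoter; nearly all actives have a fitted effect of over 50% in size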
RORgamma inh: blocks mouse ROR gamma transcriptional activity; Drosophila S2 Gal4-RORgamma UAS-luciferase reporter, 20 h; actives 5.4% (n = 310,000); Potency, µM (top dose mostly 53.6 µM), most hits filed as inhibitors; AID 2551; P51450; note: nearly all actives have a fitted effect of over 60% in size
Target sequence (P51450 whole entry, looked up, the tested form may be a part): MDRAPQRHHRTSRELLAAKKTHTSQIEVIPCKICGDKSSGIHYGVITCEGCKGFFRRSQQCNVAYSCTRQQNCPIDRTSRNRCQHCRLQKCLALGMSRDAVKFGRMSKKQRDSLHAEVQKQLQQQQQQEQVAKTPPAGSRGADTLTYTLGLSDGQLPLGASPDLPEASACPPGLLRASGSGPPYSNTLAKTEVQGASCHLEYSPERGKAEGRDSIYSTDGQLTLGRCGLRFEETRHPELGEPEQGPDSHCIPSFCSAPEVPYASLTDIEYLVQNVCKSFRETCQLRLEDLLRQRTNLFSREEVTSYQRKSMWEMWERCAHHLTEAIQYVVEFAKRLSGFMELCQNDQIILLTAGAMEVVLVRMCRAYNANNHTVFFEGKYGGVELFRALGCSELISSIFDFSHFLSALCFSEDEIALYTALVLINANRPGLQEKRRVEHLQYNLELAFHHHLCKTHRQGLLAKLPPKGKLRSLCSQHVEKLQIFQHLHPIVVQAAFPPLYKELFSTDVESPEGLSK
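Read-out: Photinus luciferase luminescence; inhibitors lower reporter signal. Insect Schneider cells with Gal4-ROR gamma fusion under metallothionein promoter, UAS reporter; 700 uM final copper sulfate induction, 20 hr, ambient temperature.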
Luc counter: Kinase-Glo luciferase inhibition (counter-screen); Q27757; Kinase-Glo luciferase, ATP luminescence, 8 min; Potency, µM (series often up to 38.3 µM), usual class: inhibitors; actives 0.28% (n = 200,000); AID 1379; note: nearly all actives have a fitted effect of over 60% in size
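Inhibition of Kinase-Glo luciferase light generation was assessed at 10 uM ATP in pH 7.2 imidazole buffer, with luminescence measured after eight minutes at ambient temperature.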
Of the large screens only hits and unclear results are named; the others gave an inactive call. Calls come from the whole dose curve; as a rule, active = well fitted curve in the direction sought with a large enough effect; inconclusive = small, poorly fitted or top-dose-only effect, or another doubt; inactive = no such curve, though single readings can be large; an effect the other way counts as inactive or inconclusive.

CC(=O)c1c(N2CCN(Cc3ccccc3)CC2)nc(=S)n(Cc2ccccc2)c1C	VP16 counter inconclusive
CCn1c(-c2ccccc2O)n[nH]c1=S	RORgamma inh 13µM
CCOc1cc(/C=N/NC(N)=S)cc(Br)c1OCc1ccccc1C	VP16 counter 2.5µM, RORgamma inh 0.79µM
CCC(CC)NC(=O)COC(=O)c1ccc(NS(=O)(=O)c2ccc3c(c2)OCCO3)cc1	none
Cc1ccc(S(=O)(=O)N2CCOC2CNC(=O)C(=O)NCCN(C)C)cc1 (stereo unspecified)	none (no result: Luc counter)
O=C(Nc1ccon1)c1sc2cc(Cl)ccc2c1Cl	RORgamma inh inconclusive (no result: Luc counter)
CN(C)Cc1ccccc1-c1cncnc1Nc1ccc(F)cc1	none
Cc1nc(NC(=O)c2ccccc2)sc1Cc1ccc2c(c1)OCO2	VP16 counter inconclusive, RORgamma inh 12.6µM
Cc1ccc2nc(-c3ccccc3O)c(Nc3ccc4c(c3)OCCO4)n2c1	RORgamma inh 18µM
Cc1cc(NC(=S)Nc2cccc3ccccc23)n[nH]1	VP16 counter 5µM, RORgamma inh 2.8µM
Cc1sc2ncnc(NCCCO)c2c1C	none
Clc1ccc(OCCn2cnc3ccccc32)cc1	RORgamma inh 4µM
Cc1nc2ccccn2c1-c1csc(Nc2cccc(O)c2)n1	none
CCOC(=O)c1cnc2ccc(OCC)cc2c1NCc1cccnc1	none
c1ccc(Cn2cnc3ccccc32)cc1	none
[O-][N+](=Nc1ccccc1)c1ccccc1	none (no result: Luc counter)
COc1ccc(C2C(C(C)=O)=C(O)C(=O)N2c2ccc(Br)cc2)cc1 (stereo unspecified)	RORgamma inh inconclusive (no result: Luc counter)
COC(=O)CN=C1OC(=O)N2C(=O)C3=C4[C@@H](C[C@H]5C(=O)N(c6ccccc6)C(=O)[C@H]5[C@H]4[C@@]12Cc1ccccc1)[C@H]1C(=O)N(c2ccccc2)C(=O)[C@H]1[C@H]3C	none (no result: Luc counter)
COc1ccc(NS(=O)(=O)c2ccc(S(=O)(=O)N3CCCC3)cc2)cc1Cl	none
CCOCCN1CCN(c2c(CC)c(C)nc3cc(-c4cc(OC)cc(OC)c4)nn23)CC1	RORgamma inh inconclusive
CCCCc1cc2c(cn1)C(=O)C(C)(OC(C)=O)C(=O)C2 (stereo unspecified)	none (no result: VP16 counter, RORgamma inh)
COc1ccccc1NS(=O)(=O)c1ccc2c(c1)n(C)c(=O)n2C	none
CC(C)CC(=O)Nc1ccc2c(c1)OCO2	none
O=C(NN=C1CCCC1)c1[nH]c2ccc(Br)cc2c1-c1ccccc1	VP16 counter inconclusive, RORgamma inh 11.2µM (no result: Luc counter)
COc1ccc(Cl)cc1NC(=S)NCCSc1ccc(C)cc1	VP16 counter 5µM, RORgamma inh 6.3µM (no result: Luc counter)
COc1ccc(C(=O)Nc2cccc(C(=O)N/N=C/c3ccc(OC)cc3OC)c2)cc1	VP16 counter 14µM, RORgamma inh 10µM (no result: Luc counter)
CCOC(=O)c1c(NC(=O)c2nn(C)cc2[N+](=O)[O-])sc(C)c1C	none
CCOC(=O)C1=C(C)N(C)C(=S)NC1c1ccc(Cl)cc1 (stereo unspecified)	VP16 counter 3.5µM, RORgamma inh inconclusive
O=C(CN1C(=O)S/C(=C\c2ccccc2)C1=O)Nc1cc([N+](=O)[O-])ccc1O	RORgamma inh inconclusive (no result: Luc counter)
Clc1ccccc1-c1nc(NCc2cccnc2)c2ccccc2n1	none (no result: Luc counter)
COc1cccc(NC(=O)CSc2nc3c(oc4ccccc43)c(=O)[nH]2)c1	none
COc1ccc(/C=c2\s/c(=C/C(=O)c3ccc(C)cc3)[nH]c2=O)c(OC)c1	RORgamma inh inconclusive
CCC(C)c1ccccc1N=Cc1ccc2c(c1)OCO2 (stereo unspecified)	none (no result: Luc counter)
COC(=O)C1=C(C(=O)OC)SC2(S1)C(C(=O)OC)=C(C(=O)OC)SC1=C2c2cc(C)ccc2NC1(C)C	VP16 counter inconclusive, RORgamma inh 4.5µM
CC(C)(C)c1ccc(-c2nnc(SCC(=O)O)n2N)cc1	none
COc1ccc(N2CCN(S(=O)(=O)CCNC(=O)c3ccc(Br)o3)CC2)cc1	none (no result: Luc counter)
CC1CN2C(CCC(C)C2c2ccc(Br)cc2)C(=O)O1 (stereo unspecified)	none (no result: Luc counter)
O=[N+]([O-])c1ccc(Sc2cccc3cccnc23)c([N+](=O)[O-])c1	VP16 counter 7.1µM, RORgamma inh 7.1µM
COc1cc(OC)cc(C(=O)NC(=S)Nc2ccc3c4c(cccc24)CC3)c1	VP16 counter 5.6µM, RORgamma inh inconclusive
COc1cc(/C=N/NC(=O)c2cccc([N+](=O)[O-])c2)ccc1OCc1ccccc1	VP16 counter inconclusive, RORgamma inh 3.2µM
COc1ccc(-c2nn(-c3ccccc3)cc2CNC(=O)c2cccc([N+](=O)[O-])c2)cc1	VP16 counter 8.91µM, RORgamma inh inconclusive
Cc1ccc(C)c(NS(=O)(=O)c2cc3c4c(c2)CC(=O)N4CCC3)c1	none (no result: Luc counter)
Cc1cccc(NC(=O)C2CC2c2ccccc2)c1C (stereo unspecified)	RORgamma inh inconclusive (no result: Luc counter)
CCSc1nsc(NC(=O)Nc2ccccc2F)n1	RORgamma inh inconclusive (no result: Luc counter)
COc1ccc(-n2cnc3c(cnn3CCC#N)c2=N)cc1	none
Cc1ccccc1C(=O)NCC(=O)NNC(=S)NC(=O)c1ccccc1	RORgamma inh inconclusive
CC1CCN(c2nc3ccc(C(=O)NCCCN4CCCCC4)cc3s2)CC1	none (no result: Luc counter)
O=c1cc(N2CCNCC2)oc2c(-c3ccccc3)cccc12	none
O=C(O)c1ccccc1-c1nc2cc(Cl)ccc2c(=O)n1O	none
COc1cccc2[nH]c(=O)c(-c3ccccc3)cc12	none (no result: Luc counter)
O=S(=O)(c1ccccc1)N1CCC2(CCCN(c3ccccn3)C2)CC1	none
CCc1ccc(N2CN(CCc3ccccc3)CNC2=S)cc1	VP16 counter 6.3µM, RORgamma inh 1.3µM (no result: Luc counter)
CCN1CCN(C(=O)/C=C/c2c(F)cccc2Cl)CC1	none
COc1ccc(-c2csc(C)n2)cc1Br	none
O=C(NC(=S)N1CCN(C/C=C/c2ccccc2)CC1)c1cccnc1	VP16 counter 0.89µM, RORgamma inh 0.4µM (no result: Luc counter)
Cc1nc([N+](=O)[O-])c(C(=O)OCc2ccccc2Br)n1C	RORgamma inh inconclusive (no result: Luc counter)
COc1ccc(C(C(=O)NCCC(C)C)N(CCCO)C(=O)c2snc(C(N)=O)c2N)cc1OC (stereo unspecified)	none (no result: Luc counter)
O=C(NC(=S)NCc1ccc2c(c1)OCO2)c1ccccc1	VP16 counter 17.8µM, RORgamma inh 20µM
C/C(=N\NC(=O)c1nn(C)c(C)c1Br)c1cccc(NC(=O)c2ccoc2C)c1	none
CC(=O)c1ccc(NC(=S)NCc2ccco2)cc1	none
Cc1cc(C2CCCCC2)n(O)c(=O)c1	VP16 counter 2.2µM, RORgamma inh 2µM
COC(=O)Cc1ccc(NC(=S)NCCSc2ccc(C)cc2)cc1	RORgamma inh inconclusive
COC(=O)c1ccc(Cn2c(O)c(N=NC(N)=S)c3ccccc32)o1	VP16 counter 13µM, RORgamma inh 1.1µM (no result: Luc counter)
CC1=NN(C(=O)c2ccc(Cn3nc(C)c([N+](=O)[O-])c3C)o2)C(O)(C(F)(F)F)C1 (stereo unspecified)	VP16 counter 7.08µM, RORgamma inh 2.51µM
CCOC(=O)c1nnn(CC(=O)N2N=C(c3ccccc3)CC2c2ccccc2)c1C(=O)OCC (stereo unspecified)	RORgamma inh 13µM
COc1ccccc1/C(C)=N/NC(=S)NCc1ccccc1	VP16 counter 7.08µM, RORgamma inh 3.16µM
CCCCCCCCNC(=O)/C(C#N)=C/c1ccccc1[N+](=O)[O-]	VP16 counter 7.9µM, RORgamma inh 3.2µM
CC1(C)CC(=O)C(C=Nc2ccc(O)c(N=CC3=C(O)CC(C)(C)CC3=O)c2)=C(O)C1	none
Oc1ccc(-c2n[nH]c(C(F)(F)F)c2-c2ccccc2)c(O)c1	VP16 counter 1.58µM, RORgamma inh 5.62µM (no result: Luc counter)
CCOC(=O)C1(Cc2cccc(F)c2)CCN(C(=O)c2cnc(C)cn2)CC1	none
COc1ccc(-c2nn(-c3ccccc3)cc2/C=N/Nc2cccc(C(=O)O)c2)cc1	RORgamma inh inconclusive
